The panel holds about 79,000 compounds, 15% with a hit somewhere; the sample as a whole holds those more often. A number with no mark means an inactive call. The source made the active and inactive calls. Cut-off read from the data, not from the text of the source: active = growth inhibition above about 70%; inactive = the rest.

Assay [1] in a line: NCI Yeast Anticancer Drug Screen. Data for the rad50 strain (AID 155).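 Note: 0% = growth of vehicle-only cultures of the same strain.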 The following applies: S. cerevisiae rad50 strain growth inhibition, stronger effect = higher value. The essentials:
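Cells are treated with compound, grown, and their growth is then scored against vehicle-only cultures of the same repair-deficient yeast strain.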

Assay [2] is described as follows: NCI Yeast Anticancer Drug Screen. Data for the mec2-1 strain (AID 157). The following applies: S. cerevisiae mec2-1 strain, stronger effect = higher value. The essentials:
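Vehicle-treated cultures served as reference for growth inhibition of compound-exposed mec2-1 yeast.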

Assay [3] in a line: NCI Yeast Anticancer Drug Screen. Data for the sgs1 mgt1 strain (AID 161).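 Note: 0% = growth of cultures given vehicle only.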 The following applies: S. cerevisiae sgs1 mgt1 strain, stronger effect = higher value. A digest of the protocol:
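Test agents were incubated with a DNA-repair-mutant yeast strain. Growth was then read and compared against vehicle-treated controls.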

A short description of assay [4]: NCI Yeast Anticancer Drug Screen. Data for the cln2 rad14 strain (AID 165).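 Note: 0% = growth equal to vehicle treated cultures.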 The conditions noted are these: S. cerevisiae cln2 rad14 strain, stronger effect = higher value. The essentials: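 Each compound was tested on cln2 rad14 yeast. Inhibition of growth was calculated against vehicle-exposed controls.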
Assay [5] is described as follows: NCI Yeast Anticancer Drug Screen. Data for the bub3 strain (AID 167). The conditions noted are these: S. cerevisiae bub3 mutant strain, stronger effect = higher value. The essentials:
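Part of a panel of yeast mutants defective in DNA damage repair or cell cycle regulation. Each strain is grown with compound, and inhibition is calculated relative to solvent-treated cultures.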

Assay [6] is described as follows: NCI Yeast Anticancer Drug Screen. Data for the mlh1 rad18 strain (AID 175). The conditions noted are these: S. cerevisiae mlh1 rad18 strain growth inhibition, stronger effect = higher value. A digest of the protocol:
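Vehicle-treated cultures served as the reference for growth inhibition in a yeast strain carrying DNA damage repair alterations exposed to each compound.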

[7] abbreviates: at 5.0 µM (retest, dose inferred, filed as 0.5).
Setting [8] is: at 50.0 µM (retest, dose inferred, filed as 5.0).

Consider `Cc1c2c(c(C)c3c1OC(C)(C)CC3)OC(C)(C)CC2`, for which the growth inhibition in assay [1] (setting [7]) was -10%; in assay [1] (setting [8]), -4%; in assay [1] (at 50.0 µM), 34.6%; in assay [2] (setting [7]), -13%; in assay [2] (setting [8]), -7%; in assay [2] (at 50.0 µM) it was 77.2% (active). Also, the growth inhibition in assay [3] (setting [7]) is -14%; in assay [3] (setting [8]), 8%; in assay [3] (at 50.0 µM), 62.2%; in assay [4] (setting [7]), -6%; in assay [4] (setting [8]) it was 0%; in assay [4] (at 50.0 µM) it was 46.5%. Moreover, the growth inhibition in assay [5] (setting [7]) is -5%; in assay [5] (setting [8]), -5%; in assay [5] (at 50.0 µM), 11.2%; in assay [6] (setting [7]), -13%; in assay [6] (setting [8]) it was -7%; in assay [6] (at 50.0 µM) it was 98.2% (active).

As to `Cc1ccc(S(=O)(=O)NNC(=O)c2sc(-c3nc(C)c(C(=O)NNS(=O)(=O)c4ccc(C)cc4)s3)nc2C)cc1`, the growth inhibition in assay [1] (setting [7]) is 2%; in assay [1] (setting [8]), 98% (active); in assay [1] (at 50.0 µM), 7.3%; in assay [2] (setting [7]) it was 2%; in assay [2] (setting [8]), 99% (active); in assay [2] (at 50.0 µM), 8%. Besides, the growth inhibition in assay [3] (setting [7]) is 5%; in assay [3] (setting [8]), 99% (active); in assay [3] (at 50.0 µM) it was 83.5% (active); in assay [4] (setting [7]), 8%; in assay [4] (setting [8]), 98% (active); in assay [4] (at 50.0 µM), -43.5%. In addition, the growth inhibition in assay [5] (setting [7]) is 8%; in assay [5] (setting [8]), 98% (active); in assay [5] (at 50.0 µM), 14.3%; in assay [6] (setting [7]) it was 2%; in assay [6] (setting [8]), 98% (active); in assay [6] (at 50.0 µM) it was 15%.

For `COc1c(O)cc2c(c1O)C(=O)C1=C(CCCC1)C2=O`, the growth inhibition in assay [1] (setting [7]) was -4%; in assay [1] (setting [8]), 63%; in assay [1] (at 50.0 µM) it was 47.1%; in assay [2] (setting [7]), 2%; in assay [2] (setting [8]), 49%; in assay [2] (at 50.0 µM) it was 22.2%. The growth inhibition in assay [3] (setting [7]) was 4%; in assay [3] (setting [8]), 88% (active); in assay [3] (at 50.0 µM), 62.1%; in assay [4] (setting [7]), -5%; in assay [4] (setting [8]) it was 22%; in assay [4] (at 50.0 µM), 38.9%. Besides, the growth inhibition is 11% in assay [5] (setting [7]); 80% (active) in assay [5] (setting [8]); 65% in assay [5] (at 50.0 µM); 2% in assay [6] (setting [7]); 70% (active) in assay [6] (setting [8]); 21.3% in assay [6] (at 50.0 µM).

Consider `C/C(=N\Nc1n[nH]c(=S)n1N)c1c(O)cc(C)oc1=O`, for which the growth inhibition is -28% in assay [1] (setting [7]); 13% in assay [1] (setting [8]); -23% in assay [1] (at 50.0 µM); 3% in assay [2] (setting [7]); 12% in assay [2] (setting [8]); 12.1% in assay [2] (at 50.0 µM). In addition, the growth inhibition in assay [3] (setting [7]) is -1%; in assay [3] (setting [8]), 4%; in assay [3] (at 50.0 µM), 18.9%; in assay [4] (setting [7]), -2%; in assay [4] (setting [8]), 9%; in assay [4] (at 50.0 µM), -21%. For the same compound, the growth inhibition is 2% in assay [5] (setting [7]); 3% in assay [5] (setting [8]); 14.1% in assay [5] (at 50.0 µM); -2% in assay [6] (setting [7]); 2% in assay [6] (setting [8]); 16.5% in assay [6] (at 50.0 µM).

Take `CC(=O)Oc1ccccc1N(C(C)=O)S(=O)(=O)c1ccc(C)cc1`: the growth inhibition in assay [1] (setting [7]) is 16%; in assay [1] (setting [8]), 98% (active); in assay [1] (at 50.0 µM) it was 95.7% (active); in assay [2] (setting [7]), 12%; in assay [2] (setting [8]) it was 99% (active); in assay [2] (at 50.0 µM), 97.5% (active). For the same compound, the growth inhibition in assay [3] (setting [7]) is 11%; in assay [3] (setting [8]), 99% (active); in assay [3] (at 50.0 µM), 96.2% (active); in assay [4] (setting [7]) it was 1%; in assay [4] (setting [8]) it was 99% (active); in assay [4] (at 50.0 µM), 98.5% (active). The growth inhibition in assay [5] (setting [7]) was -2%; in assay [5] (setting [8]) it was 99% (active); in assay [5] (at 50.0 µM) it was 99.2% (active); in assay [6] (setting [7]), 34%; in assay [6] (setting [8]) it was 99% (active); in assay [6] (at 50.0 µM) it was 98.8% (active).

As to `CCC(C)(O)C#Cc1ccc(C)nc1` (stereo not given), the growth inhibition in assay [1] (setting [7]) is 2%; in assay [1] (setting [8]), 6%; in assay [1] (at 50.0 µM), 16.1%; in assay [2] (setting [7]), 0%; in assay [2] (setting [8]), 3%; in assay [2] (at 50.0 µM), 9.4%. For the same compound, the growth inhibition in assay [3] (setting [7]) is -2%; in assay [3] (setting [8]) it was 2%; in assay [3] (at 50.0 µM), 7.7%; in assay [4] (setting [7]) it was 0%; in assay [4] (setting [8]), -1%; in assay [4] (at 50.0 µM) it was 14.5%. The growth inhibition was 1% in assay [5] (setting [7]); -1% in assay [5] (setting [8]); 13.8% in assay [5] (at 50.0 µM); -12% in assay [6] (setting [7]); 4% in assay [6] (setting [8]); 0.4% in assay [6] (at 50.0 µM).

With `CCc1ccc(C(=O)O)cc1`, the growth inhibition in assay [1] (setting [7]) is -2%; in assay [1] (setting [8]), -2%; in assay [1] (at 50.0 µM), 2.7%; in assay [2] (setting [7]), -2%; in assay [2] (setting [8]) it was -2%; in assay [2] (at 50.0 µM), -11.9%. The growth inhibition was -1% in assay [3] (setting [7]); 0% in assay [3] (setting [8]); -1.1% in assay [3] (at 50.0 µM); -5% in assay [4] (setting [7]); -17% in assay [4] (setting [8]); 76.7% (active) in assay [4] (at 50.0 µM). Besides, the growth inhibition in assay [5] (setting [7]) was -6%; in assay [5] (setting [8]), 2%; in assay [5] (at 50.0 µM), -15.2%; in assay [6] (setting [7]), -5%; in assay [6] (setting [8]) it was -3%; in assay [6] (at 50.0 µM), 10%.

Regarding `CC(=O)NC1=C(Nc2ccc(-c3ccc(NC4=C(NC(C)=O)C(=O)c5ccccc5C4=O)cc3)cc2)C(=O)c2ccccc2C1=O`, the growth inhibition in assay [1] (setting [7]) is 99% (active); in assay [1] (setting [8]) it was 98% (active); in assay [1] (at 50.0 µM), 99.2% (active); in assay [2] (setting [7]) it was 100% (active); in assay [2] (setting [8]), 99% (active); in assay [2] (at 50.0 µM), 99.5% (active). The growth inhibition in assay [3] (setting [7]) is 100% (active); in assay [3] (setting [8]), 99% (active); in assay [3] (at 50.0 µM), 99.5% (active); in assay [4] (setting [7]) it was 99% (active); in assay [4] (setting [8]) it was 98% (active); in assay [4] (at 50.0 µM) it was 99.1% (active). Moreover, the growth inhibition in assay [5] (setting [7]) is 99% (active); in assay [5] (setting [8]), 99% (active); in assay [5] (at 50.0 µM), 98.7% (active); in assay [6] (setting [7]) it was 99% (active); in assay [6] (setting [8]), 99% (active); in assay [6] (at 50.0 µM), 99.3% (active).

As to `Cc1cc(Cl)ccc1NC(=O)CC1SC(=NC(=O)c2ccccc2Cl)NC1=O` (stereo not given), the growth inhibition in assay [1] (setting [7]) is 98% (active); in assay [1] (setting [8]), 99% (active); in assay [1] (at 50.0 µM), 91% (active); in assay [2] (setting [7]), 99% (active); in assay [2] (setting [8]), 100% (active); in assay [2] (at 50.0 µM), 94.2% (active). The growth inhibition was 96% (active) in assay [3] (setting [7]); 99% (active) in assay [3] (setting [8]); 90.7% (active) in assay [3] (at 50.0 µM); 48% in assay [4] (setting [7]); 99% (active) in assay [4] (setting [8]); 92.4% (active) in assay [4] (at 50.0 µM). The growth inhibition in assay [5] (setting [7]) is 98% (active); in assay [5] (setting [8]), 99% (active); in assay [5] (at 50.0 µM) it was 91.5% (active); in assay [6] (setting [7]), 98% (active); in assay [6] (setting [8]) it was 99% (active); in assay [6] (at 50.0 µM), 92.2% (active).

For the compound `Fc1cccc(CSc2n[nH]c(=S)c3nc[nH]c23)c1`, the growth inhibition in assay [1] (setting [7]) is 0%; in assay [1] (setting [8]), -3%; in assay [1] (at 50.0 µM), 9.9%; in assay [2] (setting [7]) it was -8%; in assay [2] (setting [8]), -1%; in assay [2] (at 50.0 µM), 10%. For the same compound, the growth inhibition in assay [3] (setting [7]) is -1%; in assay [3] (setting [8]), -10%; in assay [3] (at 50.0 µM), 15.4%; in assay [4] (setting [7]), -7%; in assay [4] (setting [8]), -14%; in assay [4] (at 50.0 µM), 40.8%. For the same compound, the growth inhibition is -2% in assay [5] (setting [7]); -3% in assay [5] (setting [8]); -3.85% in assay [5] (at 50.0 µM); -16% in assay [6] (setting [7]); -16% in assay [6] (setting [8]); 5.1% in assay [6] (at 50.0 µM).

For the origin of these results see PubChem BioAssay (NCI).
